Structures can show the parent of a compound that is named as a salt. Over roughly 1,500 compounds, “Excess HSA synergy score (sum over dose matrix of excess over highest single agent)” has its median near 43; the lowest 2% begin near -900. This excerpt belongs to a sample that is enriched for the lowest values.
Tested on: PEO-1
Assay: Excess HSA synergy score (sum over dose matrix of excess over highest single agent) (score (summed % response)); higher = less synergy / more antagonism (negative = synergy)
Conditions: 72 h, read-out: viability/apoptosis luminescence (CellTiter-Glo or Caspase3-Glo / not stated per table)
[1] = matrix design: 6x6, 5-fold dilutions (primary screen)
[2] = matrix design: 10x10, 9-step dilutions (confirmatory)

CC(/C=C1\SC(=S)N(CC(=O)O)C1=O)=C\c1ccccc1 [Epalrestat] + CC[C@H](NC(=O)[C@H](C)NC)C(=O)N1C[C@@H](O)C[C@H]1Cc1c(-c2[nH]c3cc(F)ccc3c2C[C@@H]2C[C@H](O)CN2C(=O)[C@H](CC)NC(=O)[C@H](C)NC)[nH]c2cc(F)ccc12 [Birinapant]
Excess HSA synergy score [1]: 114

CCc1cc(-c2n[nH]c(C)c2-c2ccc3c(c2)OCCO3)c(O)cc1O + CC[C@H](NC(=O)[C@H](C)NC)C(=O)N1C[C@@H](O)C[C@H]1Cc1c(-c2[nH]c3cc(F)ccc3c2C[C@@H]2C[C@H](O)CN2C(=O)[C@H](CC)NC(=O)[C@H](C)NC)[nH]c2cc(F)ccc12 [Birinapant]
Excess HSA synergy score [1]: 405

O=C(C1CC1)N1CC[C@@H](Cn2c(-c3ccc(-c4ccc5occc5c4)cc3)nc3cnccc32)C1 + CC[C@H](NC(=O)[C@H](C)NC)C(=O)N1C[C@@H](O)C[C@H]1Cc1c(-c2[nH]c3cc(F)ccc3c2C[C@@H]2C[C@H](O)CN2C(=O)[C@H](CC)NC(=O)[C@H](C)NC)[nH]c2cc(F)ccc12 [Birinapant]
Excess HSA synergy score [1]: 117

CC[C@@]1(O)C[C@H](O[C@H]2C[C@H](N(C)C)[C@H](O[C@H]3C[C@H](O)[C@H](O[C@H]4CCC(=O)[C@H](C)O4)[C@H](C)O3)[C@H](C)O2)c2c(cc3c(c2O)C(=O)c2c(O)cccc2C3=O)[C@H]1C(=O)OC [Aclarubicin] + CC[C@H](NC(=O)[C@H](C)NC)C(=O)N1C[C@@H](O)C[C@H]1Cc1c(-c2[nH]c3cc(F)ccc3c2C[C@@H]2C[C@H](O)CN2C(=O)[C@H](CC)NC(=O)[C@H](C)NC)[nH]c2cc(F)ccc12 [Birinapant]
Excess HSA synergy score [1]: -147 | Excess HSA synergy score [2]: -1130

COC1=C2C[C@@H](C)C[C@H](OC)[C@H](O)[C@@H](C)/C=C(\C)[C@H](OC(N)=O)[C@@H](OC)/C=C\C=C(/C)C(=O)NC(=CC1=O)C2=O [Geldanamycin] + CC[C@H](NC(=O)[C@H](C)NC)C(=O)N1C[C@@H](O)C[C@H]1Cc1c(-c2[nH]c3cc(F)ccc3c2C[C@@H]2C[C@H](O)CN2C(=O)[C@H](CC)NC(=O)[C@H](C)NC)[nH]c2cc(F)ccc12 [Birinapant]
Excess HSA synergy score [1]: 115 | Excess HSA synergy score [2]: -710

CC[C@@]1(O)C(=O)OCc2c1cc1n(c2=O)Cc2cc3cc(O)ccc3nc2-1 [10-hydroxycamptothecin] + CC[C@H](NC(=O)[C@H](C)NC)C(=O)N1C[C@@H](O)C[C@H]1Cc1c(-c2[nH]c3cc(F)ccc3c2C[C@@H]2C[C@H](O)CN2C(=O)[C@H](CC)NC(=O)[C@H](C)NC)[nH]c2cc(F)ccc12 [Birinapant]
Excess HSA synergy score [1]: -38.5

CCc1c2c(nc3ccc(O)cc13)-c1cc3c(c(=O)n1C2)COC(=O)[C@]3(O)CC + CC[C@H](NC(=O)[C@H](C)NC)C(=O)N1C[C@@H](O)C[C@H]1Cc1c(-c2[nH]c3cc(F)ccc3c2C[C@@H]2C[C@H](O)CN2C(=O)[C@H](CC)NC(=O)[C@H](C)NC)[nH]c2cc(F)ccc12 [Birinapant]
Excess HSA synergy score [1]: 0.514

Cc1[nH]c2ccccc2c1CCNCc1ccc(/C=C/C(=O)NO)cc1 [Panobinostat] + CC[C@H](NC(=O)[C@H](C)NC)C(=O)N1C[C@@H](O)C[C@H]1Cc1c(-c2[nH]c3cc(F)ccc3c2C[C@@H]2C[C@H](O)CN2C(=O)[C@H](CC)NC(=O)[C@H](C)NC)[nH]c2cc(F)ccc12 [Birinapant]
Excess HSA synergy score [1]: -159 | Excess HSA synergy score [2]: -1360

CC1(C)O[C@H]2CC(=O)OC[C@]23[C@H]2CC[C@@]4(C)[C@H](c5ccoc5)OC(=O)[C@H]5O[C@]54[C@]2(C)C(=O)C[C@@H]13 [Limonin] + CC[C@H](NC(=O)[C@H](C)NC)C(=O)N1C[C@@H](O)C[C@H]1Cc1c(-c2[nH]c3cc(F)ccc3c2C[C@@H]2C[C@H](O)CN2C(=O)[C@H](CC)NC(=O)[C@H](C)NC)[nH]c2cc(F)ccc12 [Birinapant]
Excess HSA synergy score [1]: 15.5

CO/N=C(\C(=O)N[C@@H]1C(=O)N2C(C(=O)O)=C(Cn3ccc(=N)n3CCO)CS[C@H]12)c1csc(N)n1 [Cefoselis sulfate] + CC[C@H](NC(=O)[C@H](C)NC)C(=O)N1C[C@@H](O)C[C@H]1Cc1c(-c2[nH]c3cc(F)ccc3c2C[C@@H]2C[C@H](O)CN2C(=O)[C@H](CC)NC(=O)[C@H](C)NC)[nH]c2cc(F)ccc12 [Birinapant]
Excess HSA synergy score [1]: 200

COc1cccc2c1C(=O)c1c(O)c3c(c(O)c1C2=O)C[C@@](O)(C(=O)CO)C[C@@H]3O[C@H]1C[C@H](N)[C@@H](O)[C@H](C)O1 [Epirubicin hydrochloride] + CC[C@H](NC(=O)[C@H](C)NC)C(=O)N1C[C@@H](O)C[C@H]1Cc1c(-c2[nH]c3cc(F)ccc3c2C[C@@H]2C[C@H](O)CN2C(=O)[C@H](CC)NC(=O)[C@H](C)NC)[nH]c2cc(F)ccc12 [Birinapant]
Excess HSA synergy score [1]: -93.1

CCCCCN(CCC12CC3CC(CC(C3)C1)C2)C(=O)NCCCc1ccncc1 + CC[C@H](NC(=O)[C@H](C)NC)C(=O)N1C[C@@H](O)C[C@H]1Cc1c(-c2[nH]c3cc(F)ccc3c2C[C@@H]2C[C@H](O)CN2C(=O)[C@H](CC)NC(=O)[C@H](C)NC)[nH]c2cc(F)ccc12 [Birinapant]
Excess HSA synergy score [1]: 297

N#CC(=Cc1ccc(O)c(O)c1)C(=O)NCc1ccccc1 [Tyrphostin B42] + CC[C@H](NC(=O)[C@H](C)NC)C(=O)N1C[C@@H](O)C[C@H]1Cc1c(-c2[nH]c3cc(F)ccc3c2C[C@@H]2C[C@H](O)CN2C(=O)[C@H](CC)NC(=O)[C@H](C)NC)[nH]c2cc(F)ccc12 [Birinapant]
Excess HSA synergy score [1]: 83.7

CCc1cc2c(cc1N1CCC(N3CCOCC3)CC1)C(C)(C)c1[nH]c3cc(C#N)ccc3c1C2=O + CC[C@H](NC(=O)[C@H](C)NC)C(=O)N1C[C@@H](O)C[C@H]1Cc1c(-c2[nH]c3cc(F)ccc3c2C[C@@H]2C[C@H](O)CN2C(=O)[C@H](CC)NC(=O)[C@H](C)NC)[nH]c2cc(F)ccc12 [Birinapant]
Excess HSA synergy score [1]: 183

O=C(/C=C/c1ccc(CN(CCO)CCc2c[nH]c3ccccc23)cc1)NO [Dacinostat] + CC[C@H](NC(=O)[C@H](C)NC)C(=O)N1C[C@@H](O)C[C@H]1Cc1c(-c2[nH]c3cc(F)ccc3c2C[C@@H]2C[C@H](O)CN2C(=O)[C@H](CC)NC(=O)[C@H](C)NC)[nH]c2cc(F)ccc12 [Birinapant]
Excess HSA synergy score [1]: -67.4

COc1cccc2c1C(=O)c1c(O)c3c(c(O)c1C2=O)C[C@@](O)(C(=O)CO)C[C@@H]3O[C@H]1C[C@H](N)[C@H](O)[C@H](C)O1 [Doxorubicin] + CC[C@H](NC(=O)[C@H](C)NC)C(=O)N1C[C@@H](O)C[C@H]1Cc1c(-c2[nH]c3cc(F)ccc3c2C[C@@H]2C[C@H](O)CN2C(=O)[C@H](CC)NC(=O)[C@H](C)NC)[nH]c2cc(F)ccc12 [Birinapant]
Excess HSA synergy score [1]: -136

O=C(N[C@@H](c1ccccc1)[C@@H]1CCCCN1)c1cccc(C(F)(F)F)c1Cl + CC[C@H](NC(=O)[C@H](C)NC)C(=O)N1C[C@@H](O)C[C@H]1Cc1c(-c2[nH]c3cc(F)ccc3c2C[C@@H]2C[C@H](O)CN2C(=O)[C@H](CC)NC(=O)[C@H](C)NC)[nH]c2cc(F)ccc12 [Birinapant]
Excess HSA synergy score [1]: 61.9

Cn1cc(/C=C/C(=O)c2cccc(F)c2)cc1/C=C/C(=O)NO + CC[C@H](NC(=O)[C@H](C)NC)C(=O)N1C[C@@H](O)C[C@H]1Cc1c(-c2[nH]c3cc(F)ccc3c2C[C@@H]2C[C@H](O)CN2C(=O)[C@H](CC)NC(=O)[C@H](C)NC)[nH]c2cc(F)ccc12 [Birinapant]
Excess HSA synergy score [1]: 132

O=C(/C=C/c1cccc(S(=O)(=O)Nc2ccccc2)c1)NO [Belinostat] + CC[C@H](NC(=O)[C@H](C)NC)C(=O)N1C[C@@H](O)C[C@H]1Cc1c(-c2[nH]c3cc(F)ccc3c2C[C@@H]2C[C@H](O)CN2C(=O)[C@H](CC)NC(=O)[C@H](C)NC)[nH]c2cc(F)ccc12 [Birinapant]
Excess HSA synergy score [1]: -26.7

CC[C@]12C=CCN3CC[C@@]4(c5cc([C@@]6(C(=O)OC)C[C@@H]7C[C@@H](C(C)(F)F)CN(Cc8c6[nH]c6ccccc86)C7)c(OC)cc5N(C)[C@H]4[C@@](O)(C(=O)OC)[C@@H]1OC(C)=O)[C@@H]32 [Vinflunine] + CC[C@H](NC(=O)[C@H](C)NC)C(=O)N1C[C@@H](O)C[C@H]1Cc1c(-c2[nH]c3cc(F)ccc3c2C[C@@H]2C[C@H](O)CN2C(=O)[C@H](CC)NC(=O)[C@H](C)NC)[nH]c2cc(F)ccc12 [Birinapant]
Excess HSA synergy score [1]: -106 | Excess HSA synergy score [2]: -752

CC[C@@]1(O)C(=O)OCc2c1cc1n(c2=O)Cc2cc3c(CN(C)C)c(O)ccc3nc2-1 [Topotecan hydrochloride] + CC[C@H](NC(=O)[C@H](C)NC)C(=O)N1C[C@@H](O)C[C@H]1Cc1c(-c2[nH]c3cc(F)ccc3c2C[C@@H]2C[C@H](O)CN2C(=O)[C@H](CC)NC(=O)[C@H](C)NC)[nH]c2cc(F)ccc12 [Birinapant]
Excess HSA synergy score [1]: -166 | Excess HSA synergy score [2]: -963

Cc1c[nH]c(/C=C2\C(=O)Nc3ccccc32)c1CCC(=O)O + CC[C@H](NC(=O)[C@H](C)NC)C(=O)N1C[C@@H](O)C[C@H]1Cc1c(-c2[nH]c3cc(F)ccc3c2C[C@@H]2C[C@H](O)CN2C(=O)[C@H](CC)NC(=O)[C@H](C)NC)[nH]c2cc(F)ccc12 [Birinapant]
Excess HSA synergy score [1]: 54.2

C[Se]CC[C@H](N)C(=O)O [L-selenomethionine] + CC[C@H](NC(=O)[C@H](C)NC)C(=O)N1C[C@@H](O)C[C@H]1Cc1c(-c2[nH]c3cc(F)ccc3c2C[C@@H]2C[C@H](O)CN2C(=O)[C@H](CC)NC(=O)[C@H](C)NC)[nH]c2cc(F)ccc12 [Birinapant]
Excess HSA synergy score [1]: 115

— the supplement of paper PMC7765376
